Laboratory results from PubChem BioAssay (NCI).
This is part of a sample that, as a whole, favours compounds with a hit. Of some 83,000 tested, about 20% had one in any assay.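 48-hour exposure, single concentration, 96-well plates; percent growth endpoint where 0 means no net growth. Active: below 10.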 Unmarked numbers belong to inactive results. Active and inactive are the calls of the source.

How the values were obtained:
Assay in all cases: NCI-60 one-dose screen, 48 h (100 = growth as untreated, 0 = no growth, -100 = all killed)
Conditions in all cases: 10 µM unless noted
T-47D breast = tested on: T-47D breast
BT-549 breast = tested on: BT-549 breast
MDA-MB-435 melanoma = tested on: MDA-MB-435 melanoma
SW-620 colon = tested on: SW-620 colon
MCF7 breast = tested on: MCF7 breast
HCT-116 colon = tested on: HCT-116 colon
HCC-2998 colon = tested on: HCC-2998 colon
KM12 colon = tested on: KM12 colon

| SMILES | growth (T-47D breast) | growth (BT-549 breast) | growth (MDA-MB-435 melanoma) | growth (SW-620 colon) | growth (MCF7 breast) | growth (HCT-116 colon) | growth (HCC-2998 colon) | growth (KM12 colon) |
| --- | --- | --- | --- | --- | --- | --- | --- | --- |
| O=C(NCN1C(=O)c2cccc3cccc(c23)C1=O)N1CCC(Cc2ccccc2)CC1 | 88% | 98.4% | 104% | 100% | 87.5% | 87% | 109% | 99.4% |
| CSc1ccc(N(C)c2nc(C)nc3c2CCC3)cc1 | 64.5% | 23.6% | -12.8% (active) | 28.1% | 16% | 0.112% (active) |  | 8.57% (active) |
| CC1=CC(=O)N(c2cccc3c(N4C(=O)C=C(C)C4=O)cccc23)C1=O | 30.1% | 99.7% | 80.6% | 14.3% | 57.7% | 17.8% |  | 106% |
| COc1cc2c(cc1-c1c(C)noc1C)ncc1nc(C3CCC(F)(F)CC3)n([C@@H](C)COC(F)F)c12 | 29.2% | 56.3% | 36.5% | 62.5% | 13.6% | 34.1% |  | 41.8% |
| Cc1cc2nc3c4cc([N+](=O)[O-])cc([N+](=O)[O-])c4n(CCN(C)C)c3nc2cc1C | 73.6% | 90.7% | 92.1% | 45.6% | 63.2% | 45.3% |  | 77.1% |
| Cn1cc(-c2nc(-c3c[nH]c4ncccc34)cs2)c2cc(Cl)ccc21 | 38.9% | 70.6% | 51.9% | 73.3% | 17% | 32.2% |  | 9.88% (active) |
| Oc1cccc2ccc(N/N=C/c3cc(CN4CCCCC4)c(O)c4ncccc34)nc12 | 25.3% | 11.1% | 20.2% | 16% | 10.3% | 1.57% (active) |  | 9.18% (active) |
| C#CCN=C[C@]12CC[C@@H](C(=C)C)[C@@H]1[C@H]1CC[C@@H]3[C@@]4(C)CCC(=O)C(C)(C)[C@@H]4CC[C@@]3(C)[C@]1(C)CC2 | 37% | 48.3% | 72.4% | 65.3% | 42.5% | 26.8% |  | 61% |
| COc1cccc(-c2nn(-c3ccccc3)cc2-c2ccnc(NCCCNS(=O)(=O)c3ccccc3)c2)c1 | -4.99% (active) | 35.7% | 37.4% | 46.5% | 18.2% | 25.7% | 19.7% | 29.6% |
| Cc1cc(N=O)cc(C(C)(C)C)c1O | 85.4% | 97.7% | 99.4% | 94.8% | 93.6% | 88.1% |  | 102% |
| O=C1Nc2ccccc2/C1=C/c1cn(CCCn2c3ccccc3c(=O)c3ccccc32)c2ccccc12 | 74.1% | 84.6% | 94.6% | 98.4% | 47.3% | 87% |  | 88.3% |
| CCCCCCCC(=O)SCC/C=C/[C@@H]1CC(=O)NCc2cccc(n2)CN(Cc2ccc(Cl)cc2)CC(=O)N[C@@H](C(C)C)C(=O)O1 | 30.9% | 38.8% | 6.92% (active) | 16.7% | 9.09% (active) | -1.93% (active) |  | 5.69% (active) |
| Cc1ccc(/C=C(\C#N)c2cc3ccccc3n2C)cc1 | 54.9% | 0.46% (active) | -1.88% (active) | 31.8% | 18.4% | 16.2% |  | 22.3% |
| CCCCC(=O)OC1CCCCC1C (configuration not stated) | 95.2% | 85.2% | 101% | 105% | 103% | 81% | 111% | 99.2% |
| COc1cc2c(cc1-c1c(C)noc1C)ncc1nc(C3CCCCC3)n([C@@H](C)COC(F)F)c12 | 25% | 52.9% | 28.2% | 59.2% | 12.1% | 24.8% |  | 35.9% |
| CN1CCN(c2nc(-c3cccc4ccccc34)nc3sc4c(c23)CCCCCC4)CC1 | 67.2% | 91.9% | 93.3% | 83.8% | 68.2% | 67.9% |  | 98.8% |

| SMILES | growth (T-47D breast) | growth (BT-549 breast) | growth (MDA-MB-435 melanoma) | growth (SW-620 colon) | growth (MCF7 breast) | growth (HCT-116 colon) | growth (HCC-2998 colon) | growth (KM12 colon) |
| --- | --- | --- | --- | --- | --- | --- | --- | --- |
| COc1cc2nc(Cl)nc(Nc3cccc(C(=O)/C=C/c4ccc(Cl)cc4)c3)c2cc1OC | 71.1% | 67% | 69.9% | -5.87% (active) | 19.7% | -0.905% (active) |  | 40.5% |
| Clc1ccc(Cn2cc(-c3nc4ccc(Br)nc4n3Cc3ccc(Cl)cc3)c3cccnc32)cc1 | 34.7% | 82.4% | 105% | 103% | 57.7% | 84.1% |  | 95.9% |
| C=CC(=O)N[C@H](Cc1ccc(-c2cc(Cl)cc(Cl)c2)cc1)[C@H](O)[C@@H](O)C(=O)O | 90% | 87.4% | 102% | 98.1% | 87% | 75.5% |  | 99.3% |
| C#Cc1cc2c(N)c(C(=O)c3cc(OC)c(OC)c(OC)c3)[nH]c2cc1OC | 25.7% | 57.4% | -15.8% (active) | 18.4% | 19.7% | 29.9% |  | 31.5% |
| N#CC1=C(N)Oc2c(c(N)nn2-c2ccccc2)C1c1ccc(Cl)cc1Cl (configuration not stated) | 77.6% | 97.8% | 103% | 100% | 98.3% | 94.4% |  | 99.3% |
| COc1cc(-c2nc(-c3ccccc3)c(-c3ccccc3)[nH]2)cc(OC)c1O | 6.06% (active) | 11.5% | -23.2% (active) | -37.2% (active) | -85.8% (active) | -2.7% (active) | -55.2% (active) | -52.9% (active) |
| CC(C)(C)c1ccc(OP(=S)(N/N=C/c2ccccc2O)Oc2ccc(C(C)(C)C)cc2)cc1 | 70.2% | 89.5% | 72% | 77.7% | 53.8% | 42.9% |  | 67.2% |
| N#C/C(=C\c1ccc(-c2ccc(Br)cc2)o1)c1nc(-c2ccco2)cs1 | -26.4% (active) | 98% | 98.2% | 95.6% | 15.4% | 95.6% |  | 59.4% |
| CC1(C)C=CC[C@]2(C)[C@H]3CC[C@@H]4[C@H]5[C@H](C(=O)/C=C/c6cccnc6)CC[C@]5(CO)CC[C@@]4(C)[C@]3(C)CC[C@@H]12 | -74.5% (active) | -81% (active) | -57.1% (active) | -59% (active) | -21.8% (active) | -88.6% (active) |  | -80.7% (active) |
| O=C1CNCCN1 | 110% | 100% | 107% | 104% | 89.3% | 101% | 111% | 110% |
| CC1(C)CC[C@]2(CO)CC[C@]3(C)C(=CC[C@@H]4[C@@]5(C)CC[C@H](NCO)C(C)(C)[C@@H]5CC[C@]43C)[C@@H]2C1 | 4.47% (active) | 59.1% | -5.37% (active) | -71.9% (active) | -26.3% (active) | -78.2% (active) |  | -80.7% (active) |
| Cc1cc(N2CCCC2)nc(N(CCNc2ccnc3cc(Cl)ccc23)Cc2ccco2)n1 | 12.4% | 22.3% | 44% | 25.5% | 17.9% | -50.9% (active) |  | 50% |
| NCCn1cc(-c2nc(-c3c[nH]c4ncccc34)cs2)c2ccccc21 | 22.6% | 98.9% | 98.3% | 96.1% | 60.4% | 94.5% | 93.8% | 73.4% |
| CC(C)(C)c1nc(-c2ccc(O)c(O)c2)cs1 | 61.6% | 63.3% | 36.6% | 28.6% | 83% | 48.8% | 86.1% | 76.7% |
| O=C1CN(c2ccccc2)C(=O)C1C(=O)Nc1ccc(Cl)c(Cl)c1 (configuration not stated) | 12.7% [100 µM] | 23.4% [100 µM] | 7.79% [100 µM] (active) | 20.1% [100 µM] | 15.7% [100 µM] | -19.4% [100 µM] (active) | 2.18% [100 µM] (active) | 17.2% [100 µM] |
| O=C(NC(Cc1cn(Cc2ccccc2)cn1)C(=O)O)OCC1c2ccccc2-c2ccccc21 (configuration not stated) | 112% | 97.2% | 113% | 104% | 104% | 90.8% |  | 101% |
